Pf growth 96h = inhibits malaria parasite growth, 96 h; P. falciparum luciferase reporter growth, 96 h; 6.9% of 320,000 active; Potency, µM (highest dose often 28.7 µM), without a hit: at the highest dose activity change, negative = inhibition, most hits filed as inhibitors; note: potency is the fitted concentration of half-maximal effect; % is set by controls: 0 for no effect and ±100 for the full control effect
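96 h incubation, 37 C, 5% CO2, of luciferase-reporter P. falciparum-infected RBCs (2% hematocrit, 0.05% parasitemia final) with test compounds; endpoint luminescence.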
Shiga inhibitor = Shiga toxin inhibition; Vero cells, Shiga toxin protein synthesis inhibition reporter; inhibition, % at 38.7 µM; 9.2% of 290,000 active; AID 2315; in the data active = inhibition mostly above about 28%, no sharp cut-off; inactive = mostly below about 43%; note: 0% is about no effect
Pf growth 48h = inhibits P. falciparum growth in the first generation, 48 h. P. falciparum luciferase growth in erythrocytes, 48 h. Potency, µM (highest dose often 28.7 µM), for the others: at the highest dose activity change, negative = inhibition, hits mostly inhibitors. 5.9% of 310,000 active. AID 504832; note: potency is the fitted concentration of half-maximal effect; % is set by controls: 0 for no effect and ±100 for the full control effect
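Luciferase-expressing P. falciparum in infected erythrocytes (2% hematocrit, 0.1% parasitemia final) in RPMI 1640/0.5% Albumax were exposed to compound for 48 hours at 37 C, 5% CO2; growth read as luminescence.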
LmPK inhibitor = blocks Leishmania mexicana pyruvate kinase activity; AID 1721; Potency, µM (doses to about 57.5 µM), for inactives: top-dose activity change, negative = inhibition, usual class: inhibitors; Q27686; 0.37% of 290,000 active; purified LmPK, Kinase-Glo ATP luminescence, 1 h; note: potency is the fitted concentration of half-maximal effect; % is set by controls: 0 for no effect and ±100 for the full control effect
Target sequence (Q27686 whole entry, looked up): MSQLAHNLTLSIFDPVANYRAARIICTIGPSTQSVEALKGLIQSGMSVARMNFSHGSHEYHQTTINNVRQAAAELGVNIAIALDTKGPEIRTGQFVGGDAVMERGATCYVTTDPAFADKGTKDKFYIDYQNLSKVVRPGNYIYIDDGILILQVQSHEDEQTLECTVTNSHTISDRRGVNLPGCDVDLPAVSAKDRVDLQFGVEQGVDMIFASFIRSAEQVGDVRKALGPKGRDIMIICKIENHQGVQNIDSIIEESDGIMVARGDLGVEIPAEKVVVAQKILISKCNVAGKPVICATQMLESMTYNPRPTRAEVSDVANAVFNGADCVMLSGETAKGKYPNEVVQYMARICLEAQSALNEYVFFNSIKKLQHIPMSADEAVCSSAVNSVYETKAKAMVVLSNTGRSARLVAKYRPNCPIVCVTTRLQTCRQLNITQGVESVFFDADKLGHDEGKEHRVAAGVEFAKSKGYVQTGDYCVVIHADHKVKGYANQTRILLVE
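Purified LmPK (0.1 nM) converted ADP (0.1 mM) to ATP with PEP (0.5 mM) in imidazole buffer pH 7.2 with KCl and MgCl2, 1 h at room temperature. ATP was read by Kinase-Glo luminescence; data normalized to uninhibited and no-enzyme controls.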
Cycloheximide cs = affects cycloheximide protein synthesis inhibition readout, counter-screen | max response, % | 12% of 300,000 active | cell reporter, cycloheximide protein synthesis inhibition counterscreen; in the data active = max response mostly above about 13%, no sharp cut-off; inactive = mostly below about 14%; note: read at 38.3 µM for the half of the compounds with a filed dose; 0% is about no effect
Numbers without * were called inactive; ? = inconclusive; · = no result given; + = active, no number; [ ] = another dose, or the depositor's remark. A selection: hits, their analogues and other compounds. The true share with any hit is near 22%. Unless noted, calls come from the whole dose curve; as a rule, active = well fitted inhibition curve with a large enough effect; inconclusive = small, poorly fitted or top-dose-only effect, or another doubt; inactive = no such curve, though single readings can be large or run the other way.

SMILES	Pf growth 96h	Shiga inhibitor	Pf growth 48h	LmPK inhibitor	Cycloheximide cs
Cc1cccc(-n2ncc3c(NCCc4ccc(S(N)(=O)=O)cc4)ncnc32)c1	10µM*	-6	·	5%	1
O=C(CSc1ccc(-c2ccccn2)nn1)c1ccccc1	0%	87*	100%	12%	49*
O=C(CSc1cnc2ccccc2n1)c1ccc(F)cc1	352%	65*	317%	-19%	60*
CC(=O)c1c(C)[nH]c(C(=O)OCC(=O)Nc2cccc(S(=O)(=O)N3CCCC3)c2)c1C	0.83µM*	-12	5.9µM*	1%	-5
C[C@H]1C(=O)N(C)CCN1Cc1cn(C)nc1-c1ccc(Oc2ccccc2)cc1	-12%	-5	?	9%	0
O=C(CN1C(=O)C2C3C=CC(C3)C2C1=O)NCCc1ccccc1 (stereo not given)	37%	10	21%	2%	15*
Cc1cc(C)c(S(=O)(=O)c2cccc(Br)c2C)c(Cl)n1	4%	2	0%	-4%	-4
S=C(N/N=C/c1ccc(Cl)c(Cl)c1)Nc1ccccc1Cl	72%[5.75 µM]	30	-2%	1%	23*
O=C(Nc1cccs1)Nc1c(F)c(F)cc(F)c1F	4.7µM*	-6	?	2%	2
Cc1c(C(=O)N2CCCC2)c(S(=O)(=O)Nc2cccc(Br)c2)c(C)n1C	?	-8	1%	-4%	-9
CCc1ccc(NS(=O)(=O)c2ccc3[nH]cc(C(=O)N4CCc5ccccc54)c(=O)c3c2)cc1	?	25*	88%	2%	35*
CCOC(=O)N1CCC(N2Cc3cccc(C(=O)O)c3C2=O)CC1	12%	-6	-1%	3%	-6
O=c1c(Br)c(N2CCCC2)cnn1-c1ccccc1	34%	81*	123%	-1%	47*
N#Cc1ccc(Oc2nc(Nc3ccc(F)cc3)nc(N3CCCC3)n2)cc1	4.1µM*	8	·	-2%	-3
CC1C(=O)N2CCCc3cc(NC(=O)C(=O)NCCCc4ccccc4)cc1c32 (stereo not given)	?	·	12µM*	·	·
O=C(NC1CCCC1)c1cc(-c2ccccc2O)on1	19%	91*	-26%	-6%	34*
CCN(CC)CCN1C(=O)C(=O)/C(=C(/O)c2ccc(OC(C)C)cc2)C1c1cccs1 (stereo not given)	71%	85*	88%	1%	45*
Cc1cccc(NC(=O)COc2coc(CN3CCc4ccccc4C3)cc2=O)c1	?	·	8.3µM*	·	·
Cc1ccnc(NC(=O)/C=C/c2ccccc2Cl)c1	97%	+	122%	-26%	59*
CC(C)NC(=O)NC(=O)CN1c2cccc3cccc(c23)S1(=O)=O	10%	-6	9%	9%	-2
CCOC(=O)C1(Cc2ccccc2C(F)(F)F)CCN(CC2CC2)CC1	-20%	21	?	3%	-5
COc1cc(OC)cc(C(=O)Nc2ccccc2C(=O)NC2CC2)c1	-47%	·	?	·	·
CCN(CC)S(=O)(=O)c1cc(C(=O)NC2=NCCS2)ccc1Cl	0%	-2	·	9%	1
COc1ccc(CNc2nc3ccccc3n2C(C)C)c(O)c1	?	·	12µM*	14%	1
CN(Cc1ccccc1OCCO)CC1CCCN(CCc2ccc(Cl)cc2)C1 (stereo not given)	?	-3	?	-4%	1
SMILES	Pf growth 96h	Shiga inhibitor	Pf growth 48h	LmPK inhibitor	Cycloheximide cs
CCOc1cc(/C=C2/SC(=Nc3ccccc3)N(Cc3cccnc3)C2=O)ccc1OCC#N	2.1µM*	29	?	4%	-3
Clc1ccc(-c2cc(-c3ccccc3)on2)cc1	170%	·	229%	·	·
O=C(CCCN1C(=O)c2ccccc2C1=O)Nc1nnc(C2CC2)s1	10%	-7	2%	2%	-4
Nn1c(SCC(=O)NC2CCS(=O)(=O)C2)nc2scc(-c3ccccc3)c2c1=O (stereo not given)	-17%	·	-8%	·	·
Cc1ccnc(Nc2nc(-c3ccccc3)cs2)c1	-14%	89*	29%	-8%	55*
COc1ccc(-c2nc(C#N)c(N3CCCCCC3)o2)cc1OC	·	-9	-17%	6%	8
O=C(Nc1ccc([N+](=O)[O-])cc1)c1ccc(S(=O)(=O)N2CCCC2)cc1	12µM*	-6	?	0%	-2
CC(C)Sc1ncnc2c1oc1ccccc12	19%	85*	-3%	4%	32*
Cc1cc(NC(=O)c2cc(CC(C)C)on2)n(-c2ccccc2)n1	?	-6	9%	6%	-1
CN(CC(=O)N1CCCC1)S(=O)(=O)c1ccc2ccccc2c1	11%	-5	0%	-1%	-2
Nc1nnc(-c2ccccc2F)s1	-7%	86*	32%	3%	21*
O=C(CN1C(=O)CCS(=O)(=O)c2ccccc21)NCc1ccccc1	2.6µM*	8	2%	0%	3
COCc1cc(/C=N\NC(=O)Cc2ccc(OC)cc2)ccc1OC	3%	15	2%	1%	-2
CCOC(=O)/C=C/C(=O)Nc1ccc(S(=O)(=O)N2CCCCCC2)cc1	12µM*	1	-9%	1%	-2
COc1cc(C(=O)Nc2cccc(-n3cnnn3)c2)cc(OC)c1OC	0%	-10	1%	-2%	-3
O=C(Nc1nc2ccccc2n1Cc1ccc(Cl)cc1)c1ccco1	-20%	14	12µM*	7%	3
CCOc1ccc(-c2cc(C(=O)N/N=C(\C)c3cccnc3)c3ccccc3n2)cc1	15%	-19	4%	-7%	-3
O=C(CSc1nnc(Cc2ccccc2)n1Cc1ccccc1)NCc1ccco1	10%	23*	?	6%	12
O=c1oc(-c2ccccc2)nc2sc3c(c12)CCCC3	10%	124*	·	?	41*
COc1ccc(C(C)=O)cc1Cn1cnc2c(cnn2C)c1=O	-12%	-10	-11%	1%	-2
O=C(NCC(c1ccco1)N1CCCCC1)c1ccc(OCc2ccccc2)cc1 (stereo not given)	?	-4	?	10%	1
CCCOc1ccc(/C=N/Nc2ccc(C(=O)O)cc2)c(OCCC)c1	-9%	121*	148%	2%	38*
COc1ccc2nc(NC(=O)Cn3cnc4ccccc4c3=O)sc2c1	50%	39	35%	-1%	14
O=C(CCn1c(=S)oc2ccccc21)Nc1cc([N+](=O)[O-])ccc1F	-4%	-4	8.3µM*	-3%	-2
O=C(Nc1cccc(-n2cccn2)c1)C1CCCN(Cc2ccccc2F)C1 (stereo not given)	?	-1	?	-4%	-5
SMILES	Pf growth 96h	Shiga inhibitor	Pf growth 48h	LmPK inhibitor	Cycloheximide cs
O=S(=O)(NN=C1CCCCCC1)c1ccccc1	52%	-28	13%	-10%	-3
CSCC[C@H](NC(=O)[C@H](Cc1ccccc1)NC[C@@H](NC[C@@H](N)CS)C(C)C)C(=O)O	·	-10	·	·	-4
COc1ccc(/C(C)=N/Nc2nncc3ccccc23)cc1	312%	63*	175%	-15%	27*
O=C(O)c1cc(-c2ccc(-c3c(-c4ccc5c(c4)OCO5)noc3-c3ccsc3)cc2)nc2ccccc12	?	61*	2%	-1%	36*
O=C(Oc1ccc(/C=N/NC(=O)c2ccccc2F)cc1)c1ccccc1	?	83*	12%	-2%	27*
Cc1cc(S(=O)(=O)N2CCOCC2)ccc1OCC(=O)NCCN1CCOCC1	7%	-14	19%	9%	-6

Assay outcomes as filed in PubChem BioAssay.
